From PubChem BioAssay AID493056 (National Center for Advancing Translational Sciences (NCATS), 2011)
Out of some 360,000 compounds screened, about 2,400 (0.67%) were called active. For the sample, actives were picked, then their nearest neighbours and some compounds at random. Unmarked numbers belong to inactive results. Cut-off read from the data, not from the text of the source: active = enhancement above about 30%; inactive = the rest.
Note: 0% is about no effect.

These molecules were tested against Thyrotropin-releasing hormone receptor (Homo sapiens) (UniProt P34981) (assay: qHTS for Small Molecule Agonists and Allosteric Enhancers of Human TRH Receptor: Primary Screen for Enhancers). Conditions: TRHR cells, fluo-8 calcium fluorescence, EC20 TRH enhancement; at 2 µM; active compounds read high.
Chain of Thyrotropin-releasing hormone receptor (Homo sapiens) (P34981 whole entry, looked up): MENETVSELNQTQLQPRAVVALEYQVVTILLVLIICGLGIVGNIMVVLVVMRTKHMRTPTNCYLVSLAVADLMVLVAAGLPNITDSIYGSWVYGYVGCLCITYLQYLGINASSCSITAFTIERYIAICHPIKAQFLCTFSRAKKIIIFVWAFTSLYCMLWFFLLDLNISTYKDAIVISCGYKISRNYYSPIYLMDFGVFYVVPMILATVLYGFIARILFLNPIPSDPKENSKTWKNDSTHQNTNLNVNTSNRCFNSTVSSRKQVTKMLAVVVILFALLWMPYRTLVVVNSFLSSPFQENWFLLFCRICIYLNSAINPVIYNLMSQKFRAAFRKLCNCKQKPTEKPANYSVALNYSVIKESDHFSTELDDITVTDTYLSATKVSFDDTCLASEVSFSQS
Procedure, shortened: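 Enhancer read-out: after compound pinning and an initial kinetic agonist-mode read, an EC20 of TRH (10 nM final) was injected and fluo-8 calcium signal (Ex 480/Em 530) followed at 1 s/cycle for 100 cycles in TRHR-expressing cells.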
Work on `Nn1c(SCC(=O)Nc2nccs2)nnc1-c1ccco1` yielded an enhancement of 4.24%.
Molecule `C=CCOc1cccc(C2NC(=O)c3ccccc3O2)c1` (configuration not stated) has an enhancement of -1.8%.
`Cc1ccc(CN(C(=O)COc2ccc(Cl)cc2C)C2CCS(=O)(=O)C2)o1` (configuration not stated) was tested, and the enhancement was 1.47%.
Molecule `COc1ccc(S(=O)(=O)c2cn(C)c3cc(N4CCCCC4)c(F)cc3c2=O)cc1` has an enhancement of 7.82%.
`O=C1NC(c2ccccc2)Oc2ccccc21` (configuration not stated) was tested, and the enhancement was 36.1% (active).
`O=C(CC1CCCCC1)NCc1ccco1` gave an enhancement of 14.2%.
For `Cc1ccc(C)c(NC(=O)CSC2=Nc3ccccc3N=C(c3ccc(F)cc3)C2)c1`, the enhancement was -0.667%.
`CCOC(=O)/C(C#N)=C\c1c(C)cc(C)c(COC(C)=O)c1C` showed an enhancement of 14.9%.
`Cc1ccccc1NC(=O)Cn1c(=O)n(CCCCC(=O)NCc2ccccc2Cl)c(=O)c2ccccc21` was tested, and the enhancement was 2.95%.
`O=C(c1ccc(OC2CCN(C/C=C/c3ccc(F)cc3)CC2)cc1)N1CCCCC1` showed an enhancement of 0.691%.
Molecule `N#Cc1c(N)nc2c3c(sc(=N)c2c1N)NC(=O)CC3c1ccccc1Cl` (configuration not stated) has an enhancement of 2.83%.
With `COc1ccc(-c2c3c(=O)n(C)c(=O)n(C)c3c3c(C)nc4ccccc4n23)cc1` the enhancement was -1.08%.
With `CCc1ccc(NC(=O)N2CCN(C(=O)c3nsc4ccccc34)CC2)cc1` the enhancement was -4.71%.
For `O=C(Cn1nc(Cc2cccnc2)c2ccccc2c1=O)NCC1COc2ccccc2O1` (configuration not stated), the enhancement was 0.892%.
`COc1ccc(Cc2n[nH]c(=S)n2NC(=O)Nc2ccc(C)cc2)cc1` was tested, and the enhancement was -6.6%.
With `Cc1ccc(C)c(NC(=O)CCC(=O)NNC(=O)c2cccs2)c1` the enhancement was 30% (active).
`Cc1ccc(CCNC(=O)c2ccc3c(c2)nc2n3CCC(C)C2)cc1` (configuration not stated) was tested, and the enhancement was -2.39%.
In the case of `O=c1[nH]n2c(=O)c3c([nH]c2c1N=Nc1ccccc1)CCC3`, the enhancement was 31.1% (active).
`COc1ccc(NC(=O)c2sc3nc(-c4cc5cccc(OC)c5oc4=O)[nH]c(=O)c3c2C)cc1` showed an enhancement of 8.15%.
Work on `Cc1nc(CN(C)C(=O)CC2C(=O)NCCN2Cc2ccc(F)cc2)cs1` (configuration not stated) yielded an enhancement of 20.6%.
`COc1ccc(-c2csc(-c3c(N)c(C(=O)c4ccc(OC)c(OC)c4)n4ccccc34)n2)cc1` showed an enhancement of 0.214%.
With `Cn1c(SCC(=O)N2CCCc3ccccc32)ncc(C(=O)Nc2ccc(F)cc2)c1=O` the enhancement was 7.76%.
In the case of `O=C(C1Cc2ccccc2CN1C(=O)c1ccco1)N1CCN(c2ccccc2)CC1` (configuration not stated), the enhancement was 36% (active).
Molecule `CCOc1cccc2cc(-c3cn4c(n3)sc3cc(C)ccc34)c(=O)oc12` has an enhancement of -0.977%.
With `Cc1cccc(N2CCN(C(=O)CN(C)S(=O)(=O)c3ccc4c(c3)CCC(=O)N4)CC2)c1C` the enhancement was 2.84%.
With `CCCCn1c(N)c(N(CC)C(=O)c2ccc(N(C)S(=O)(=O)c3ccc(C)cc3)cc2)c(=O)[nH]c1=O` the enhancement was 37.2% (active).
Molecule `CN(C)c1ccc(C(=O)NCC(=O)OC(C(=O)Nc2cc(C(F)(F)F)ccc2Cl)c2ccccc2)cc1` (configuration not stated) has an enhancement of -3.56%.
`C/C(=N\NC(=O)Cc1ccccc1[N+](=O)[O-])c1cccnc1` was tested, and the enhancement was 2.77%.
`COc1ccc(Cn2c(C(=O)O)c(CNCc3cccc(OC)c3)c3ccc(C)cc32)cc1` showed an enhancement of 4.01%.
`COc1ccc(C2(C)NC(=O)N(CC(=O)c3ccc4c(c3)OCO4)C2=O)cc1` (configuration not stated) showed an enhancement of 2.8%.
With `O=C(CC1SC(N2CCCC2)=NC1=O)Nc1ccc(C(=O)NCCc2ccc(F)cc2)cc1` (configuration not stated) the enhancement was 33.4% (active).
With `CCN(CC)S(=O)(=O)N1CCC(C(=O)NC(C)CCc2ccccc2)CC1` (configuration not stated) the enhancement was 5.01%.
In the case of `O=C1C(=O)N(CCCO)C(c2ccccc2)/C1=C(\O)c1ccc(Br)cc1` (configuration not stated), the enhancement was 46.2% (active).
Work on `COc1ccccc1Nc1c2c(nc3ccc(NC(=O)/C=C/c4cc(OC)c(OC)c(OC)c4)cc13)CCCC2` yielded an enhancement of 0.792%.
`COc1ccc(NC(=O)C2CCCN(S(=O)(=O)c3cccc4nonc34)C2)cc1Cl` (configuration not stated) showed an enhancement of -6.01%.
`Cc1ccccc1N1CCN(S(=O)(=O)c2ccc3ccccc3c2)CC1` gave an enhancement of -5.29%.
For `Cc1csc(CN(C)C(=O)CC2C(=O)NCCN2CC(C)(C)C)n1` (configuration not stated), the enhancement was 44.2% (active).
Work on `CSc1ncc(C(=O)NCc2ccccc2Cl)c(C(F)(F)F)n1` yielded an enhancement of -4.14%.
Work on `CC1CC(C)CN(C(=O)CCNC(=O)Cn2cnc3ccccc3c2=O)C1` (configuration not stated) yielded an enhancement of 2.77%.
With `CCOC(=O)C1CCN(C(=O)C2(NC(=O)Nc3cccc(F)c3)CCCCC2)CC1` the enhancement was 34.3% (active).
With `Cc1cc(C)c2oc(C(=O)Nc3ccc(S(=O)(=O)N(C)c4ccccc4)cc3)cc(=O)c2c1` the enhancement was 0.252%.
In the case of `Cc1ccc(N2CCN(S(=O)(=O)c3ccc(F)cc3)CC2)c(C)c1`, the enhancement was 32% (active).
In the case of `CN1C(=O)c2cccc3c(N)ccc(c23)C1=O`, the enhancement was 50.3% (active).
For `COc1cc(OC)c(NC(=O)Cc2ccc(-n3c(C)nc4cccnc43)cc2)cc1Cl`, the enhancement was 9.81%.
Molecule `CCC(=O)N1CCc2cc(S(=O)(=O)NC(C(=O)NCCc3ccc(C)cc3)C(C)C)ccc21` (configuration not stated) has an enhancement of 18.2%.
`Cc1csc2nc(COc3ccc(NC(=O)COc4ccccc4)cc3)cc(=O)n12` gave an enhancement of -0.546%.
With `NC(=O)CSc1nc2c(oc3ccccc32)c(=O)n1Cc1ccccc1` the enhancement was -1.53%.
With `CCCCNC(=O)C1CCCN(c2nnc(C)c3c(C)n(-c4ccc(Cl)cc4)nc23)C1` (configuration not stated) the enhancement was -2.23%.
Molecule `O=S(=O)(c1ccc2c(c1)OCCO2)N1CCN(S(=O)(=O)c2cc(F)ccc2F)CC1` has an enhancement of 6.77%.
Work on `Clc1ccc2nc(-c3ccccc3)nc(C(Cl)Cl)c2c1` yielded an enhancement of 2.39%.
`CN1CCOc2cc(S(=O)(=O)N3CCN(S(=O)(=O)c4c(F)cccc4F)CC3)cnc21` showed an enhancement of -0.823%.
Work on `CC(C)(C)c1ccc(C(=O)N2CCC(c3nc(-c4ccc(S(=O)(=O)N5CCCC5)cc4)no3)CC2)cc1` yielded an enhancement of -2.71%.
`CCc1nnc(NC(=O)CCC(=O)N2CCN(c3cc(C)ccc3C)CC2)s1` showed an enhancement of 10.6%.
Work on `CCOc1ccc(CNC(=O)c2cc(-c3ccc(Cl)s3)nc3ccccc23)cc1` yielded an enhancement of 9.74%.
`CC(C)(C)n1nc2c(c1NC(=O)c1cc3ccccc3o1)CSC2` was tested, and the enhancement was 1.55%.
For `CN(C)c1ccc(NC(=O)CSc2nc(-c3ccco3)cc(C(F)(F)F)n2)cc1`, the enhancement was 10.8%.
`COc1ccc(CNC(=O)c2cc3cccc(OC)c3oc2=O)cc1` was tested, and the enhancement was 5.25%.
For `COc1ccc(C2(C)ON(c3ccccc3C(F)(F)F)C2=O)cc1` (configuration not stated), the enhancement was 35% (active).
Molecule `CSc1n[nH]c(=S)n1N` has an enhancement of 4.42%.
`CC(=O)c1cccc(NC(=O)CSc2nc3c(c(=O)[nH]2)CCC3)c1` showed an enhancement of -3.58%.
With `CCN1CCN(C(=O)C2(NC(=O)Nc3cccc(F)c3)CCCCC2)CC1` the enhancement was 1.28%.
In the case of `O=C(NC1CCCCC1)c1ccc(Cn2c(SCc3ccccc3)nc3cccnc32)cc1`, the enhancement was 7.91%.
With `CCC(C)NC(=O)c1ccc(N2CCC3(CC2)OCCO3)c([N+](=O)[O-])c1` (configuration not stated) the enhancement was -9.06%.
In the case of `O=C1COc2ccc(C(=O)COC(=O)c3cccnc3Cl)cc2N1`, the enhancement was -8.83%.
With `CCn1c(SCC(=O)Nc2nccs2)nnc1-c1ccco1` the enhancement was 38% (active).
`Cc1c(CNC2CCCCC2)c(C(=O)O)c(C)n1Cc1cccc(Cl)c1` gave an enhancement of -4.62%.
`C[n+]1ccc(C(=O)NCc2ccccc2)cc1` was tested, and the enhancement was -9.31%.
`CC(C(=O)N(C)CC(=O)Nc1ccccc1C(F)(F)F)N1C(=O)c2ccccc2C1=O` (configuration not stated) was tested, and the enhancement was 35.3% (active).
`CN1CCN(c2oc(-c3ccc(COc4ccc(Cl)cc4)o3)nc2C#N)CC1` showed an enhancement of 0.896%.
Work on `CC(C)(C)CN1CCNC(=O)C1CC(=O)NC1Cc2ccccc2C1` (configuration not stated) yielded an enhancement of -4.71%.
For `O=C1NC(c2cc3c(cc2Cl)OCO3)Oc2ccccc21` (configuration not stated), the enhancement was 5.25%.
`CCC(=O)Nc1c(C(=O)N2CCN(c3ccc(F)cc3)CC2)oc2ccccc12` showed an enhancement of -8.72%.
In the case of `CCC(C)NC(=O)c1ccc(NC(=O)CC2SC(N3CCCCC3)=NC2=O)cc1` (configuration not stated), the enhancement was -8.07%.
`COc1ccc(OCc2n[nH]c(=S)n2N)cc1` was tested, and the enhancement was 41.1% (active).
Molecule `CCc1ccccc1NC(=O)CSc1nc(C)c(C(=O)Nc2ccccc2)c(-c2ccc(Cl)cc2)c1C#N` has an enhancement of -0.268%.
`CC(C)(C)n1c(=O)[nH]c2c(c1=O)CCC2` was tested, and the enhancement was -6.6%.
`Cc1cc(C)c2oc(C(=O)Nc3c(C(=O)Nc4ccccc4)oc4ccccc34)cc(=O)c2c1` gave an enhancement of -1.76%.
`O=S(=O)(c1ccccc1)c1nc(-c2ccc(Cl)cc2Cl)oc1N1CCCCC1` gave an enhancement of 2.85%.
`O=[S+]([O-])(c1ccc(OC(F)(F)F)cc1)N1CCN([S+](=O)([O-])c2ccc3c(c2)OCCO3)CC1` was tested, and the enhancement was -5.08%.
`CCOC(=O)c1cc(-c2ccccc2)n(CCC(=O)Nc2ccccc2CC)c1C` was tested, and the enhancement was 14%.
In the case of `Cc1ccc(Cl)cc1N1CCN(C(=O)c2cnc3c(-c4ccc(F)cc4)c(C)nn3c2C)CC1`, the enhancement was -2.73%.
`COc1ccc(OC)c(NC(=O)Cn2c(=O)n(Cc3ccccc3)c(=O)c3ccccc32)c1` was tested, and the enhancement was -7.19%.
`COc1cc2c(cc1OC)C(COc1ccc(F)cc1)N(C(=O)c1ccccc1F)CC2` (configuration not stated) showed an enhancement of -0.875%.
In the case of `O=C(Nc1ccccc1)c1ccccc1NC(=O)C(F)(F)F`, the enhancement was -2.9%.
For `Cc1cc2nc(-c3ccc(NC(=O)c4cc5ccccc5o4)cc3)oc2cc1C`, the enhancement was -7.25%.
In the case of `O=C(CC(n1cncn1)C(Cl)(Cl)Cl)c1ccc([N+](=O)[O-])cc1` (configuration not stated), the enhancement was 0.518%.
`COc1ccc(CN2CCN(C(=O)CCC(=O)Nc3nnc(C(C)C)s3)CC2)cc1F` was tested, and the enhancement was -5.21%.
